# Rows were chosen to be rich in hits. Some 3% of all compounds tested hit in one or more screens of this group.
# DRD3 agonist = activates the human D3 dopamine receptor. D3R DiscoveRx beta-arrestin cells, luminescence, 90 min. max activation, %. actives 0.58% (n = 410,000); in the data active = max activation above about 30%; note: 0% is about no effect
# Target sequence (P35462 whole entry, looked up): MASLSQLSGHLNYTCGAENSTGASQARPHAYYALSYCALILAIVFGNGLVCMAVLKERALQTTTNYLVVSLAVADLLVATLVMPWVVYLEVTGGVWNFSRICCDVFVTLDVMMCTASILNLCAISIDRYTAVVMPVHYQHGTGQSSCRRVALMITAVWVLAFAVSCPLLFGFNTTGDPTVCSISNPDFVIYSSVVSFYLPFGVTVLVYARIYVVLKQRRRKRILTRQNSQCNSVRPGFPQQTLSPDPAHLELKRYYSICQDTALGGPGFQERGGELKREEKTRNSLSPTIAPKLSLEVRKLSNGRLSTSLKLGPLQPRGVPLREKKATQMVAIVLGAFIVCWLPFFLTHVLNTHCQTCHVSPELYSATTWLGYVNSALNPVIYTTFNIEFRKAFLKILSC
#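 Agonist-mode cell screen: cells plated at 1500/well and incubated overnight at 37 °C, then exposed to library compounds for 90 min at 37 °C. Detection reagent was added for 30–60 min at room temperature, and luminescence was read.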
# D3 antag = antagonists of human D3 dopamine receptor. P35462. D3R cells, DiscoveRx beta-arrestin luminescence, antagonist mode; hits give low values. max response, negative = inhibition, %. actives 2.5% (n = 360,000). AID 652054; in the data active = max response below about -50%; inconclusive = no clear call, values can overlap the other calls; note: % is set by controls: 0 for no effect and ±100 for the full control effect
#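 Cells plated overnight at 1500 cells/well, then exposed to library compounds with dopamine controls for 90 minutes at 37 degrees C. DiscoveRx reagent added for 30–60 minutes at room temperature; luminescence read, quantitative HTS format.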
# Glioma ERSR ind = induces the endoplasmic reticulum stress response in human glioma cells; U87-MG GRP78 promoter luciferase reporter, 16 h; Potency, µM, for inactives: top-dose activation, hits mostly activators; actives 0.02% (n = 420,000); AID 602332; note: potency is the fitted concentration of half-maximal effect; series mostly up to about 76 µM; % of control where 0% means no effect; nearly all actives have a fitted effect of over 35% in size
#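 Stably transfected U87-MG glioma cells carrying a GRP78-based luciferase sensor; 16 h compound incubation. Luminescence end-point read 10 min after Bright-Glo addition at room temperature.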
# Nrf2 ARE act = activates Nrf2 signaling. actives 0.31% (n = 410,000). AREc32 ARE-luciferase reporter (MCF7-derived line), luminescence, 24 h. Potency, µM (series often up to 46.1 µM), inactives show at the top dose activation, hits mostly activators. AID 624171; note: potency is the fitted concentration of half-maximal effect; % of control where 0% means no effect; nearly all actives have a fitted effect of over 65% in size
#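 Each well held 1000 AREc32 cells, which were incubated with compound for 24 hr at 37 deg C after overnight attachment, and ARE reporter activity was quantified by firefly luciferase luminescence.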
# The depositor's hits bear a star; ? = inconclusive; . = no result given. Unless noted, calls come from the whole dose curve; as a rule, active = well fitted curve in the direction sought with a large enough effect; inconclusive = small, poorly fitted or top-dose-only effect, or another doubt; inactive = no such curve, though single readings can be large; an effect the other way counts as inactive or inconclusive.
SMILES,DRD3 agonist,D3 antag,Glioma ERSR ind,Nrf2 ARE act
Cc1cccc(C)c1C(O)c1ncc(-c2cccc(C(F)(F)F)c2)[nH]1 (centres undefined),-3,-61*,1%,4%
CCN(c1ccccc1)S(=O)(=O)c1ccc(C(=O)NC2CCN(Cc3ccccc3)CC2)cc1,-9,?,-2%,3%
N#CCCNCC1(c2ccccc2)CCCC1,4,-54*,-5%,-1%
Oc1ccc(CN2CCN(Cc3ccccc3)CC2)c2cccnc12,-16,-58*,-6%,7%
CCN(CCCNC(=O)c1cc2cc3ccc(OC)cc3nc2s1)c1ccccc1,3,.,0%,5%
Cn1c(CCN2CCCC2)nc2cc(NS(=O)(=O)c3ccc(Cl)cc3)ccc21,-11,?,-10%,16%
O=C1CSC2(CCN(CCCN3c4ccccc4Sc4ccc(Cl)cc43)CC2)N1,-4,.,-5%,.
Brc1ccc(-c2nnc(SCCC3OCCCO3)o2)cc1,2,30,5%,1%
CSc1ccc(-c2ccc(C(=O)NCC3CCCO3)c(N3CCC(O)CC3)n2)cc1 (centres undefined),.,.,2%,.
COC(=O)c1cc([N+](=O)[O-])ccc1N1CCN(Cc2ccccc2)CC1,-10,-52*,-4%,2%
COc1cccc(CN2CCc3nnc(CCc4ccccc4)n3CC2)c1OC,.,.,0%,.
Cc1ccc(OCCn2cc(C(=S)N3CCCC3)c3ccccc32)cc1C,1,-54*,0%,0%
CCC(=O)C(Cc1ccccc1)(Cc1ccccc1)CC(C)N(C)C (centres undefined),.,.,-3%,.
COCCCNC(=O)Cn1ccc(N)nc1=O,38*,14,-1%,-1%
Cc1cc(Cl)c(OCCCNCc2ccccc2)c(Br)c1,-11,-62*,-5%,0%
COc1cccc(OC)c1OCCCCN1CCCCC1,-17,-14,-3%,0%
COc1cc(CN2CCC(Cc3ccccc3)CC2)cc(OC)c1OC,-19,?,-5%,-1%
CCC1CCCCN1CCCNC(=O)c1cn(CC(C)C)c(=O)c2cc(OC)c(OC)cc12 (centres undefined),-2,-68*,-7%,0%
CCOC(=O)c1sc(C)c2c1NC1(CCCCC1)NC2=O,47*,4,-2%,4%
CCc1ccc(C(=O)C[N+]2(C)CCOCC2)cc1,.,.,-2%,.
O=C(Cc1cccs1)N/N=C/C=C\c1ccco1,-4,1,5%,11µM*
CC(C(=O)NC1CCCC1)n1c(C2CCCC2)nc2ccccc21 (centres undefined),-7,-14,.,.
CCc1nn(C(CC)C(=O)NCCCN2CC(C)CC(C)C2)c(=O)c2cc3oc(C)cc3n12 (centres undefined),-22,-57*,-3%,2%
COc1ccc(/C=C/c2ccc3cccc(O)c3n2)cc1Br,-15,?,10%,12%
CCCCC1(C)Cc2ccccc2C(=S)N1 (centres undefined),-8,-50*,-5%,0%
SMILES,DRD3 agonist,D3 antag,Glioma ERSR ind,Nrf2 ARE act
COc1cc(/C=C/CN2CCC(CO)(CC3CCCCO3)CC2)ccc1O (centres undefined),-53,-67*,-5%,3%
COc1ccccc1N1CCN(C(c2ccccc2)c2nnnn2Cc2ccccc2)CC1 (centres undefined),.,.,-3%,.
CCOC(=O)c1sc2nc(CSc3ccccc3)nc(N3CCCN(C)CC3)c2c1C,-4,-62*,-5%,0%
CC(CC(=O)Nc1ccc(Cl)c([N+](=O)[O-])c1)c1ccccc1 (centres undefined),-16,-57*,-9%,3%
Cc1cccc(/C=N/NC(=O)c2cccc([N+](=O)[O-])c2)n1,-23,-50*,-3%,3%
CCCOc1ccc(C(=O)CCNc2ccc(C)c(Cl)c2)cc1,-12,-84*,-5%,0%
CN1CCc2nc(SCCOc3ccccc3)c(C#N)cc2C1,-29,-58*,0%,1%
CC(C)C1C(C#N)=C(N)SC(N)=C1C#N,-6,?,0%,0%
CSc1ncccc1C(=O)N1CCOc2ccc(C(C)(O)CCn3cccn3)cc2C1 (centres undefined),.,.,-4%,.
N#Cc1ccc(OCC(O)CN2CCN(CC(O)COc3ccc(C#N)cc3)CC2)cc1 (centres undefined),-9,-12,-1%,2%
CSc1ccc(N2CCN(CCCNC(=O)Nc3ccccc3F)CC2)cc1,31*,?,1%,2%
CC1CC1c1ccc(/C=C(\C#N)C(=O)Nc2ccccc2Cl)o1 (centres undefined),1,14,2%,13µM*
O=C(O)c1cc(C(=O)O)cc(-c2ccc(/C=c3/sc4nc5ccccc5n4c3=O)o2)c1,0,-1,-1%,-1%
CC(C)(C)n1ncc2c(=O)n(Cc3ccc(Cl)c(OC(F)(F)F)c3)cnc21,.,.,-2%,.
COc1ccccc1C=C1SC(=S)NC1=O,4,0,0%,0%
CCOc1ccc(Br)cc1S(=O)(=O)Nc1ccc(C(=O)Nc2ccccc2OC)cc1,-22,-51*,-3%,0%
Cc1ccccc1-c1nc(CS(=O)(=O)CC(=O)Nc2cccc(C(F)(F)F)c2)c(C)o1,-15,.,9%,0%
O=C(NCc1ccco1)Nc1ccc2nsnc2c1,0,-59*,-17%,22µM*
COc1ccc(NC2=C(Cl)C(=O)N(CCc3ccccc3)C2=O)c(OC)c1,10,0,2%,13µM*
Cc1ccc(-c2csc(NCCc3nc4cc(Cl)c(Cl)cc4n3CCCO)n2)cc1,70*,5,1%,6%
COc1cc(NS(=O)(=O)c2ccc(NC(=O)c3ccc(OC)c(Br)c3)cc2)nc(OC)n1,4,.,9%,3%
O=C(Nc1ccccc1F)c1coc(=O)c(Br)c1,-2,-22,-5%,27%
Cc1cccc(NC(=S)NNc2ncc(C(F)(F)F)cc2Cl)c1,-15,-64*,-12%,-1%
